In PubChem BioAssay (NCI):
This is part of a sample that, as a whole, favours compounds with a hit. Of some 79,000 tested, about 15% had one in any assay. Calls of active or inactive are those of the source. Cut-off read from the data, not from the text of the source: active = growth inhibition above about 70%; inactive = the rest.

Test: NCI Yeast Anticancer Drug Screen. Data for the rad50 strain (AID 155);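 note: 0% = growth of vehicle-only cultures of the same strain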
Conditions: S. cerevisiae rad50 strain growth inhibition; at 5.0 µM (retest, dose inferred, filed as 0.5); active compounds read high
Method in brief: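 DNA repair mutant yeast, compound exposure, growth read-out; inhibition is taken relative to vehicle.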

SMILES	growth inhibition
COc1ccc2c(Cc3cc(Cl)ccc3O)cncc2c1O	-1% (inactive)
Cc1ccc(NNC2=NC(=S)NC(=O)C2)cc1	12% (inactive)
CC#CC(=O)Nc1ccccc1CC(c1c[nH]c2ccccc12)c1c[nH]c2ccccc12	50% (inactive)
COC(=O)c1c2oc3c(C(=O)OC)cccc3nc-2cc(N)c1=O	0% (inactive)
CCCCCC(=O)NNc1ccccc1	18% (inactive)
CN(C)CCNc1ccc2nnn3c4ccc(O)cc4c(=O)c1c23	32% (inactive)
COc1ccc2c(c1)C(=O)C[C@@H]1[C@](C)(C#N)CCC[C@]21C	3% (inactive)
CCC(=O)c1cc2ccccc2c2ccccc12	4% (inactive)
O=C1OCCCOC(=O)c2cc(ccc2O)OCC#CC#CCOc2ccc(O)c1c2	2% (inactive)
Nc1nc(Cl)cc(NCC2(CO)CC(CCCc3ccccc3)C2)n1 (stereo not given)	25% (inactive)
NNC(=S)Nc1ccccc1	3% (inactive)
CCOC(=O)c1ccc(N=Cc2cc(Cl)cc(Cl)c2O)cc1	67% (inactive)
CC(C(=O)N1C(=O)N(C(=O)C(C)C(O)c2ccccc2)C(c2ccccc2)C1c1ccccc1)C(O)c1ccccc1 (stereo not given)	3% (inactive)
CC(C)(C)CC(C)(C)N[P+](NC(C)(C)CC(C)(C)C)(NC(C)(C)CC(C)(C)C)NC(C)(C)CC(C)(C)C	89% (active)
C/C(=N\NC(=S)N1CCCC1)c1cnccn1	61% (inactive)
N=C(N)c1ccc(OCCCCOc2ccc(N)cc2Cl)cc1	-36% (inactive)
CCCCCC(CN(C)C)C(O)/C=C\c1ccccc1 (stereo not given)	0% (inactive)
CC1(CO)CCCC2(C)C3=C(CCCC3)CCC12 (stereo not given)	-102% (inactive)
O=C(CCCl)Nc1cc2ccccc2oc1=O	-19% (inactive)
O=[N+]([O-])c1ccccc1N=Nc1c(O)[nH]c2cccc(C(F)(F)F)c12	50% (inactive)

SMILES	growth inhibition
CCCCCCCCC1OC1CCCCCCCC(=O)OCC1CO1 (stereo not given)	1% (inactive)
CCN(CC)CCNc1ccc(C)c2sc3c(OC)cccc3c(=O)c12	1% (inactive)
OC(CCN1CCOCC1)c1ccc(Sc2ccccc2)cc1 (stereo not given)	55% (inactive)
[Cl-].[La+3].[O-]/N=C(\c1ccccc1)c1ccccn1.[O-]/N=C(\c1ccccc1)c1ccccn1.[O-]/N=C(\c1ccccc1)c1ccccn1	42% (inactive)
COc1ccc(NC(=O)CSC(N)=O)cc1	5% (inactive)
Fc1cccc(CSc2ncnc3c2ncn3C2CCCS2)c1 (stereo not given)	4% (inactive)
CC/C(=C(\CC)c1ccc(OCCN2CCOCC2)cc1)c1ccc(OCCN2CCOCC2)cc1	47% (inactive)
O=[N+]([O-])c1c(Cl)ccc2nsnc12	24% (inactive)
COc1ccccc1NC(=O)/C(=C\N1C(=O)/C(=C/c2cc(OC)c(OC)c(OC)c2)SC1=S)C(C)=O	-11% (inactive)
O=CNC(CCCC(=O)O)Cc1cc2ccccc2c2ccccc12 (stereo not given)	5% (inactive)
C=C1CC2(CCCC3(CC(=C)C(=O)O3)C2(C)C)OC1=O (stereo not given)	20% (inactive)
CCOC(=O)Nc1cc(NC(C)/C(=N/O)c2ccccc2)c([N+](=O)[O-])c(N)n1 (stereo not given)	-18% (inactive)
O=C(N=Nc1cccc(Cl)c1)NNc1cccc(Cl)c1	12% (inactive)
Oc1ccc2c(ccc3ccccc32)c1	1% (inactive)
CCc1cccc(C(C)(C)C)c1NC(=S)/N=C/C(C(=O)c1ccccc1)=C(\O)c1ccccc1	-4% (inactive)
NC(=S)N/N=C/c1cn(CCCl)c2ccccc12	7% (inactive)
COC1=Nc2ccccc2S(=O)(=O)C=C1	4% (inactive)
O=C1C2C3C=CC(C3)C2C(=NS(=O)(=O)c2ccccc2)C2C3C=CC(C3)C12 (stereo not given)	-33% (inactive)
NC(=Nc1ccccc1)c1ccc2c(c1)c1c(n2Cc2ccccc2)CCCC1	-9% (inactive)
NN=C(CC(O)(C(F)(F)Cl)C(F)(F)Cl)CC(O)(C(F)(F)Cl)C(F)(F)Cl	32% (inactive)
